# Test results taken from publication PMC7862700, “An all-to-all approach to the identification of sequence-specific readers for epigenetic DNA modifications on cytosine”.
# Legend:
# Experiment in all cases: DAPPL (digital affinity profiling via proximity ligation, sequencing); 10 mM Tris-HCl pH 7.5, 50 mM NaCl, 1 mM DTT, 4% glycerol, room temperature, 30 min; GST-TFs on glutathione beads, 16-mer random dsDNA library, 0.1% formaldehyde crosslink after washing; high values mean tight binding
# Settings in all cases: protein: recombinant; tags: N-terminal GST; dsDNA, one strand shown
# ERF = target: T1, ERF (Homo sapiens, UniProt P50548 1-548)
# T1 sequence: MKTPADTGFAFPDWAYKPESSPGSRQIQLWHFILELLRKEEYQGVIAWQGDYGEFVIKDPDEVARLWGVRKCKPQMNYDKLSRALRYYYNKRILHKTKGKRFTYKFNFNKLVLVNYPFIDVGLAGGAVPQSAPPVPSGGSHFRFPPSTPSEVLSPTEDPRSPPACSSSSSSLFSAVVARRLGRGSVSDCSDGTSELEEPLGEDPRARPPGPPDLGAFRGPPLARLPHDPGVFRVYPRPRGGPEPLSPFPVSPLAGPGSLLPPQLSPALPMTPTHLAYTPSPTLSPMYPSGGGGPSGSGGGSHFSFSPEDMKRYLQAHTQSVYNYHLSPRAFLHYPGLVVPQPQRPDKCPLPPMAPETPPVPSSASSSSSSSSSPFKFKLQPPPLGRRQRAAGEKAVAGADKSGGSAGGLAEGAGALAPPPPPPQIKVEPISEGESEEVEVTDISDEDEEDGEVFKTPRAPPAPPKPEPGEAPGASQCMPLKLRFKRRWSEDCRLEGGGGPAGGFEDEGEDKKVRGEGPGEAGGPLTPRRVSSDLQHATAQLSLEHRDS
# In short: (§1)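 After expression in yeast as GST fusions, human transcription factors were bound to glutathione beads, DNA-barcoded and mixed with a tag-only sample. The pools were incubated with 200 nmole of a 16-mer random double-stranded DNA library in Tris/NaCl/DTT/glycerol buffer (30 min, room temperature), washed and crosslinked with 0.1% formaldehyde. Proximity ligation with BsaI/T4 ligase ran for 1 h at 37 °C, before PCR amplification and sequencing on an Illumina NextSeq500. Binding signal is a hexamer's read frequency for a factor divided by its frequency for the tag-only sample.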
# ETV3L = target: T2, ETV3L (Homo sapiens, UniProt Q6ZN32 1-361)
# T2 sequence: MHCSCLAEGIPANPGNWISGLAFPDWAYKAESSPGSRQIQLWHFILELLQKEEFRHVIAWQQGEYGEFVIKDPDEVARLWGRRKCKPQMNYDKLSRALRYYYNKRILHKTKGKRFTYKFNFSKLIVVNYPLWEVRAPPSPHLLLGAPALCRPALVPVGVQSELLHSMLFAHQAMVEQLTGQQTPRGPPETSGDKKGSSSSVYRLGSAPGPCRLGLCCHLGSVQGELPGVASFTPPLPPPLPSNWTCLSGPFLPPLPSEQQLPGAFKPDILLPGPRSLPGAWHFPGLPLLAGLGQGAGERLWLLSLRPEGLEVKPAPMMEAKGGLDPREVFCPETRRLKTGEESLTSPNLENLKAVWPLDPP
# In short: as §1
# ETS2 = target: T3, ETS2 (Homo sapiens, UniProt P15036 1-469)
# T3 sequence: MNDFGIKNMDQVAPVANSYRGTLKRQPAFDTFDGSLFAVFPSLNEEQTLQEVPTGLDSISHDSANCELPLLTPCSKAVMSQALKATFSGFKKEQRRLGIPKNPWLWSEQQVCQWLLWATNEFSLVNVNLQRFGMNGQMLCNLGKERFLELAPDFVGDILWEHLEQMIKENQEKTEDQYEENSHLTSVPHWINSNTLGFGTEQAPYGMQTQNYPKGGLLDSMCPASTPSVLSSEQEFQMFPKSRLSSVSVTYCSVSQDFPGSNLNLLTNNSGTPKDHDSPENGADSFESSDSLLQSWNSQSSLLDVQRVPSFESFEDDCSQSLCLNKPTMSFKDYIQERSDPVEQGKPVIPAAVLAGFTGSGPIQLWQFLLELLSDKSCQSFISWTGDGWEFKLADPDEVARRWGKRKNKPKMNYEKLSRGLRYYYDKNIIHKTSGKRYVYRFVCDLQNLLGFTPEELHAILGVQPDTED
# In short: as §1
# SPDEF = target: T4, SPDEF (Homo sapiens, UniProt O95238 1-335)
# T4 sequence: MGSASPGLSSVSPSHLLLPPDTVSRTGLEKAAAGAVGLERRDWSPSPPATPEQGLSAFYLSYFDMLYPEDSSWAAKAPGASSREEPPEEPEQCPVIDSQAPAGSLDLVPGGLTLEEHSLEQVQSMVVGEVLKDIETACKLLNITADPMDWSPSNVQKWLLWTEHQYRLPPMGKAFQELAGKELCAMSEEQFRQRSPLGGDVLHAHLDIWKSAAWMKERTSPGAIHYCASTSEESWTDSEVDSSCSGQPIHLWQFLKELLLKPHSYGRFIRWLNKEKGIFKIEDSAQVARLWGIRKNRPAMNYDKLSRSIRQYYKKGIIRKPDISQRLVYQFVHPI
# In short: as §1
# ETV7 = target: T5, ETV7 (Homo sapiens, UniProt Q9Y603 1-341)
# T5 sequence: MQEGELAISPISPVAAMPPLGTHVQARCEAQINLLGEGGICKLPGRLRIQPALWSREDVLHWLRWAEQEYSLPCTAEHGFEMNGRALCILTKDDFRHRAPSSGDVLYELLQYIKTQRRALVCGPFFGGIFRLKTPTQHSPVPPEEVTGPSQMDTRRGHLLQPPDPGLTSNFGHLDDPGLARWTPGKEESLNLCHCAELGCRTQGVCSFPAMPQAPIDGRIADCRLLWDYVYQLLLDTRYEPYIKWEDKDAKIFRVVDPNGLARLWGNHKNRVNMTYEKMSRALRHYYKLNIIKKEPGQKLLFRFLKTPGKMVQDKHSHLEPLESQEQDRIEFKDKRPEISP
# In short: as §1
# ELF5 = target: T6, ELF5 (Homo sapiens, UniProt Q9UKW6-2 1-255)
# T6 sequence: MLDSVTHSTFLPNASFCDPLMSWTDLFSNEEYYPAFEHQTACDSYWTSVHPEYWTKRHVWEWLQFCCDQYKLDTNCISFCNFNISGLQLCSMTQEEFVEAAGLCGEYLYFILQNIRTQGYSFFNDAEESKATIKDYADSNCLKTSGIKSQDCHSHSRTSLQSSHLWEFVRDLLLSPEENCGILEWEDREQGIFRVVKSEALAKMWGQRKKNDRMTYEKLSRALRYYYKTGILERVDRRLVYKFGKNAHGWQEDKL
# In short: as §1
# ETV3 = target: T7, ETV3 (Homo sapiens, UniProt P41162-2 1-143)
# T7 sequence: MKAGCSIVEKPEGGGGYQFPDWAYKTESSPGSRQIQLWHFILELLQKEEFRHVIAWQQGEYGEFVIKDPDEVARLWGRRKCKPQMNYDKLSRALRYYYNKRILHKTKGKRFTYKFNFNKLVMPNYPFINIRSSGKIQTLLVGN
# In short: as §1
# ETV6 = ETV6 (Homo sapiens, UniProt P41212 1-452)
# Sequence of ETV6 (P41212 whole entry): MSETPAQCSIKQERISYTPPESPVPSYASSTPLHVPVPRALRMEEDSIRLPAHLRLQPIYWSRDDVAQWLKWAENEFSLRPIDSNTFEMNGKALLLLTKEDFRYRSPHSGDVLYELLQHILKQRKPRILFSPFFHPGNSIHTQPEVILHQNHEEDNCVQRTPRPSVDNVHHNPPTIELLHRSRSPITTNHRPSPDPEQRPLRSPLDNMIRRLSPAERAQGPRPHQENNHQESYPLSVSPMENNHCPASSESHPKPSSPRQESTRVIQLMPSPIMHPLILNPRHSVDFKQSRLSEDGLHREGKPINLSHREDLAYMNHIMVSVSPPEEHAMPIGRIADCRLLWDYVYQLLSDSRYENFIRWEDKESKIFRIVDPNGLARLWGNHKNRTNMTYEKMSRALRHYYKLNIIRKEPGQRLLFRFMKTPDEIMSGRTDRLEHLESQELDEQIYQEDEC
# In short: as §1
Sequence,binding signal (ERF),binding signal (ETV3L),binding signal (ETS2),binding signal (SPDEF),binding signal (ETV7),binding signal (ELF5),binding signal (ETV3),binding signal (ETV6)
TTTAGC,"1.19 fold enrichment (6-mer frequency, TF over GST control)","1.21 fold enrichment (6-mer frequency, TF over GST control)","1.01 fold enrichment (6-mer frequency, TF over GST control)","1.08 fold enrichment (6-mer frequency, TF over GST control)","1.03 fold enrichment (6-mer frequency, TF over GST control)","1 fold enrichment (6-mer frequency, TF over GST control)","1.13 fold enrichment (6-mer frequency, TF over GST control)","1.12 fold enrichment (6-mer frequency, TF over GST control)"
TATTGA,"1.12 fold enrichment (6-mer frequency, TF over GST control)","1.22 fold enrichment (6-mer frequency, TF over GST control)","1.12 fold enrichment (6-mer frequency, TF over GST control)","1.17 fold enrichment (6-mer frequency, TF over GST control)","1.14 fold enrichment (6-mer frequency, TF over GST control)","1.11 fold enrichment (6-mer frequency, TF over GST control)","1.19 fold enrichment (6-mer frequency, TF over GST control)","1.16 fold enrichment (6-mer frequency, TF over GST control)"
CTGAAA,"1.09 fold enrichment (6-mer frequency, TF over GST control)","1.1 fold enrichment (6-mer frequency, TF over GST control)","1.19 fold enrichment (6-mer frequency, TF over GST control)","1.16 fold enrichment (6-mer frequency, TF over GST control)","1.12 fold enrichment (6-mer frequency, TF over GST control)","1.09 fold enrichment (6-mer frequency, TF over GST control)","1.17 fold enrichment (6-mer frequency, TF over GST control)","1.16 fold enrichment (6-mer frequency, TF over GST control)"
AAGGAT,"1.12 fold enrichment (6-mer frequency, TF over GST control)","1.21 fold enrichment (6-mer frequency, TF over GST control)","1.14 fold enrichment (6-mer frequency, TF over GST control)","1.37 fold enrichment (6-mer frequency, TF over GST control)","1.05 fold enrichment (6-mer frequency, TF over GST control)","1.43 fold enrichment (6-mer frequency, TF over GST control)","1.24 fold enrichment (6-mer frequency, TF over GST control)","1.21 fold enrichment (6-mer frequency, TF over GST control)"
TCCTCA,"1.32 fold enrichment (6-mer frequency, TF over GST control)","1.62 fold enrichment (6-mer frequency, TF over GST control)","1.56 fold enrichment (6-mer frequency, TF over GST control)","1.59 fold enrichment (6-mer frequency, TF over GST control)","1.38 fold enrichment (6-mer frequency, TF over GST control)","2.13 fold enrichment (6-mer frequency, TF over GST control)","1.61 fold enrichment (6-mer frequency, TF over GST control)","1.54 fold enrichment (6-mer frequency, TF over GST control)"
CTGCTA,"1.49 fold enrichment (6-mer frequency, TF over GST control)","1.38 fold enrichment (6-mer frequency, TF over GST control)","1.49 fold enrichment (6-mer frequency, TF over GST control)","1.4 fold enrichment (6-mer frequency, TF over GST control)","1.5 fold enrichment (6-mer frequency, TF over GST control)","1.43 fold enrichment (6-mer frequency, TF over GST control)","1.39 fold enrichment (6-mer frequency, TF over GST control)","1.39 fold enrichment (6-mer frequency, TF over GST control)"
TTCTAC,"1.7 fold enrichment (6-mer frequency, TF over GST control)","1.51 fold enrichment (6-mer frequency, TF over GST control)","1.62 fold enrichment (6-mer frequency, TF over GST control)","1.5 fold enrichment (6-mer frequency, TF over GST control)","1.54 fold enrichment (6-mer frequency, TF over GST control)","1.54 fold enrichment (6-mer frequency, TF over GST control)","1.41 fold enrichment (6-mer frequency, TF over GST control)","1.49 fold enrichment (6-mer frequency, TF over GST control)"
CTAAGA,"1.08 fold enrichment (6-mer frequency, TF over GST control)","1.21 fold enrichment (6-mer frequency, TF over GST control)","1.17 fold enrichment (6-mer frequency, TF over GST control)","1.15 fold enrichment (6-mer frequency, TF over GST control)","1.25 fold enrichment (6-mer frequency, TF over GST control)","1.2 fold enrichment (6-mer frequency, TF over GST control)","1.17 fold enrichment (6-mer frequency, TF over GST control)","1.23 fold enrichment (6-mer frequency, TF over GST control)"
TTAAAC,"1.39 fold enrichment (6-mer frequency, TF over GST control)","1.36 fold enrichment (6-mer frequency, TF over GST control)","1.2 fold enrichment (6-mer frequency, TF over GST control)","1.18 fold enrichment (6-mer frequency, TF over GST control)","1.14 fold enrichment (6-mer frequency, TF over GST control)","1.18 fold enrichment (6-mer frequency, TF over GST control)","1.23 fold enrichment (6-mer frequency, TF over GST control)","1.3 fold enrichment (6-mer frequency, TF over GST control)"
GTTCTA,"1.27 fold enrichment (6-mer frequency, TF over GST control)","1.2 fold enrichment (6-mer frequency, TF over GST control)","1.25 fold enrichment (6-mer frequency, TF over GST control)","1.19 fold enrichment (6-mer frequency, TF over GST control)","1.2 fold enrichment (6-mer frequency, TF over GST control)","1.23 fold enrichment (6-mer frequency, TF over GST control)","1.19 fold enrichment (6-mer frequency, TF over GST control)","1.24 fold enrichment (6-mer frequency, TF over GST control)"
ATGACG,"1.39 fold enrichment (6-mer frequency, TF over GST control)","1.34 fold enrichment (6-mer frequency, TF over GST control)","1.26 fold enrichment (6-mer frequency, TF over GST control)","1.45 fold enrichment (6-mer frequency, TF over GST control)","1.16 fold enrichment (6-mer frequency, TF over GST control)","1.44 fold enrichment (6-mer frequency, TF over GST control)","1.2 fold enrichment (6-mer frequency, TF over GST control)","1.28 fold enrichment (6-mer frequency, TF over GST control)"
CCGAAT,"1.35 fold enrichment (6-mer frequency, TF over GST control)","1.24 fold enrichment (6-mer frequency, TF over GST control)","1.22 fold enrichment (6-mer frequency, TF over GST control)","1.17 fold enrichment (6-mer frequency, TF over GST control)","1.12 fold enrichment (6-mer frequency, TF over GST control)","1.1 fold enrichment (6-mer frequency, TF over GST control)","1.12 fold enrichment (6-mer frequency, TF over GST control)","1.22 fold enrichment (6-mer frequency, TF over GST control)"
GCTCTC,"1.42 fold enrichment (6-mer frequency, TF over GST control)","1.52 fold enrichment (6-mer frequency, TF over GST control)","1.51 fold enrichment (6-mer frequency, TF over GST control)","1.12 fold enrichment (6-mer frequency, TF over GST control)","1.25 fold enrichment (6-mer frequency, TF over GST control)","1.2 fold enrichment (6-mer frequency, TF over GST control)","1.48 fold enrichment (6-mer frequency, TF over GST control)","1.43 fold enrichment (6-mer frequency, TF over GST control)"
TAAAGT,"1.09 fold enrichment (6-mer frequency, TF over GST control)","1.29 fold enrichment (6-mer frequency, TF over GST control)","1.22 fold enrichment (6-mer frequency, TF over GST control)","1.15 fold enrichment (6-mer frequency, TF over GST control)","1.25 fold enrichment (6-mer frequency, TF over GST control)","1.17 fold enrichment (6-mer frequency, TF over GST control)","1.18 fold enrichment (6-mer frequency, TF over GST control)","1.09 fold enrichment (6-mer frequency, TF over GST control)"
AAATCT,"1.3 fold enrichment (6-mer frequency, TF over GST control)","1.32 fold enrichment (6-mer frequency, TF over GST control)","1.33 fold enrichment (6-mer frequency, TF over GST control)","1.25 fold enrichment (6-mer frequency, TF over GST control)","1.16 fold enrichment (6-mer frequency, TF over GST control)","1.27 fold enrichment (6-mer frequency, TF over GST control)","1.19 fold enrichment (6-mer frequency, TF over GST control)","1.24 fold enrichment (6-mer frequency, TF over GST control)"
